# Reference: PubChem BioAssay
# Active and inactive are the calls of the source.
# How the values were obtained:
# [1] = test system: Human papillomavirus type 1a protein E7 (residues 44-93); test: HPV1a E7 fragment binders on microarrays, primary screen, biochemical, small-molecule microarray, residues 44-93, 635 nm fluorescence (AID 1108); conditions: small-molecule microarray binding, fluorescence 635 nm; higher = more signal;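 further: E7 fragment applied at 1 µg/mL in TBST for 1 h at 4 C; score combines spot fluorescence with its signal to noise ratio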
# [2] = modulators of HCV replicon luciferase signal, primary screen, HCV replication inhibitor project, Huh7 cells, luciferase reporter (AID 1109); conditions: 48 h, higher = more signal;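 further: huh7 hepatoma cells harbouring a luciferase neomycin HCV replicon reporter; luciferase luminescence as measure of HCV replicon replication; test concentration not given here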
# [3] = molecular target: Left-right determination factor 2 (Homo sapiens) (UniProt O00292); test: LEFTY2 binders on small-molecule microarrays, primary screen, biochemical, small-molecule microarray, 635 nm fluorescence scan (AID 1110); conditions: LEFTY2 binding, higher = more signal
# Sequence of Left-right determination factor 2 (Homo sapiens) (O00292 whole entry, looked up): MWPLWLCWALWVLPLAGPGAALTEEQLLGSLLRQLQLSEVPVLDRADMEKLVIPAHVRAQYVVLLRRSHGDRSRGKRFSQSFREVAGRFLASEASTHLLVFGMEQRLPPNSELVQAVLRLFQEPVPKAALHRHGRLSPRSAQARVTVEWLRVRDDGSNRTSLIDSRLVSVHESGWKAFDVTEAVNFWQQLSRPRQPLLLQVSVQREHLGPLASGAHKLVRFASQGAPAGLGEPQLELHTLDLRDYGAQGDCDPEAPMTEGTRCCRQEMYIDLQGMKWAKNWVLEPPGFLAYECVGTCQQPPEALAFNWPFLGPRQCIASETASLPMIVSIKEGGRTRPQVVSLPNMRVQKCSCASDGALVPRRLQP
# [4] = molecular target: Calmodulin-1 (Homo sapiens) (UniProt P0DP23); test: CALM1 binders on microarrays, EGTA buffer, profiling panel, biochemical, small-molecule microarray, Cy5-labelled CALM1 (AID 1111); conditions: Cy5-CALM1 binding fluorescence, higher = more signal;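 further: labelled calmodulin applied in Tris saline Tween buffer holding calcium plus EGTA and DTT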
# [5] = molecular target: Calmodulin-1 (Homo sapiens) (UniProt P0DP23); test: calcium-bound CALM1 binders on microarrays, profiling panel, artefact control for SMM control-protein annotation, biochemical, small-molecule microarray, Cy5-labelled CALM1, plus calcium (AID 1112); conditions: Cy5-CALM1 binding fluorescence, higher = more signal;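 further: score merges spot fluorescence with signal to noise from triplicate slides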
# [6] = small-molecule microarray binders of probe aWnt5a, primary screen, biochemical, biotinylated probe, 635/667 nm fluorescence (AID 1113); conditions: higher = more signal;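 further: score merges 667 nm fluorescence intensity with signal-to-noise per printed feature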
# [7] = small-molecule microarray binders of probe aShh, primary screen, biochemical, biotinylated probe, 635/667 nm fluorescence (AID 1114); conditions: higher = more signal;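 further: probe is biotin-labelled aShh protein from a stem cell growth factor screen; measures binding of labelled protein to compounds printed on the slide; score merges feature fluorescence at 667 nm with signal-to-noise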
# [8] = small-molecule microarray binders of probe aNog, primary screen, biochemical, biotinylated probe, 635/667 nm fluorescence (AID 1115); conditions: higher = more signal;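 further: probe is biotinylated aNog protein used at 0.15 µg/mL for 1 h at 4 C; z-score combines 667 nm fluorescence of each spot with its signal to noise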
# [9] = molecular target: Torsin-1A-interacting protein 1 (Homo sapiens) (UniProt Q5JTV8); test: LAP1 binders from COS7 cell lysate, primary screen, small-molecule microarray, 635/667 nm fluorescence (AID 1116); conditions: COS7-hLAP1 lysate binding, 635 nm fluorescence, higher = more signal
# Sequence of Torsin-1A-interacting protein 1 (Homo sapiens) (Q5JTV8 whole entry, looked up): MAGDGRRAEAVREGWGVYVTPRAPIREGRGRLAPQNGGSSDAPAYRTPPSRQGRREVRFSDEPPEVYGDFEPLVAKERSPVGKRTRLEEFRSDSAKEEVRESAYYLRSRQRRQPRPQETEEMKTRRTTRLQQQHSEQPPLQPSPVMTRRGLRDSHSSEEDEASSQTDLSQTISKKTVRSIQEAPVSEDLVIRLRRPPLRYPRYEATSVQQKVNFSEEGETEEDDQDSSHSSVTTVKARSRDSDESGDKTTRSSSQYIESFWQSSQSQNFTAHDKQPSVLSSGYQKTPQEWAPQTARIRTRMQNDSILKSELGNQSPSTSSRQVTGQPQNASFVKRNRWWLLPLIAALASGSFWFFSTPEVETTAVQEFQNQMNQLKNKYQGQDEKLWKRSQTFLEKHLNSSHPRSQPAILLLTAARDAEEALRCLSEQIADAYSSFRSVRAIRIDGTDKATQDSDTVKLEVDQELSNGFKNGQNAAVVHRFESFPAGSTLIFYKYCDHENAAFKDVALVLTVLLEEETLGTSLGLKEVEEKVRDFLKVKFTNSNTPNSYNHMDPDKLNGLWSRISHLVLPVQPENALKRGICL
# [10] = molecular target: Alpha-bungarotoxin (Bungarus multicinctus) (UniProt P60615); test: alpha-bungarotoxin binders on microarray, profiling panel, artefact control for SMM control protein annotation, biochemical, small-molecule microarray, Alexa647 label, 635/667 nm fluorescence (AID 1117); conditions: alpha-BTX-A647 binding fluorescence, higher = more signal
# Sequence of Alpha-bungarotoxin (Bungarus multicinctus) (P60615 whole entry, looked up): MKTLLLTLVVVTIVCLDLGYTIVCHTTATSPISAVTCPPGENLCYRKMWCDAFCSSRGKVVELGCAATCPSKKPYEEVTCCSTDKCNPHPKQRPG
# [11] = molecular target: Albumin (Bos taurus) (UniProt P02769); test: bovine serum albumin binders on microarray, profiling panel, artefact control for SMM control protein annotation, biochemical, small-molecule microarray, Alexa647 label, 635/667 nm fluorescence (AID 1118); conditions: BSA-A647 binding, fluorescence 635 nm, higher = more signal;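 further: score merges 667 nm emission intensity and signal-to-noise per printed compound spot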
# Sequence of Albumin (Bos taurus) (P02769 whole entry, looked up): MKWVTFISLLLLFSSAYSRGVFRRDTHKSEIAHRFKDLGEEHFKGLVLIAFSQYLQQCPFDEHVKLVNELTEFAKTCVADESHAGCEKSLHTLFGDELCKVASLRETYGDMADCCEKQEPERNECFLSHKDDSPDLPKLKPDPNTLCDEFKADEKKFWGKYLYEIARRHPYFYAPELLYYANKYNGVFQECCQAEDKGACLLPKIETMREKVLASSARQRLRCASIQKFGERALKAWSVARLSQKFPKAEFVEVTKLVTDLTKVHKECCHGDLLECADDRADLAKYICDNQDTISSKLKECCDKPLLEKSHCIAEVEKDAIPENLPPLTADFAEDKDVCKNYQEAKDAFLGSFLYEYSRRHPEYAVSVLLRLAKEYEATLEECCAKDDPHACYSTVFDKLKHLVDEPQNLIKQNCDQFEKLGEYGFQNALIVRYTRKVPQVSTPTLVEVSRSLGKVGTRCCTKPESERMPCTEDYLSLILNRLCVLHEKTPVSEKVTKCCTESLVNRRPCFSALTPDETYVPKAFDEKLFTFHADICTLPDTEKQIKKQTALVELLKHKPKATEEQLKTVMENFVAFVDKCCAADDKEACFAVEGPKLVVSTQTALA
# [12] = small-molecule microarray binders of probe aXIP, primary screen, biochemical, NeuroSMM set, 635/667 nm fluorescence (AID 1119); conditions: higher = more signal, called active from +8 up or from −8 down;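 further: probe is the protein aXip251-270 applied at 1 µg/mL to compound-printed slides; binding of probe to printed compounds measured as 667 nm fluorescence plus signal to noise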
# [13] = small-molecule binders of probe aNOTCH3, primary screen, biochemical, small-molecule microarray, 635/667 nm fluorescence (AID 1120); conditions: higher = more signal;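 further: probe is a biotin-tagged antibody raised against NOTCH3 rather than NOTCH3 protein; score merges spot fluorescence near 667 nm with spot signal to noise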
# [14] = small-molecule binders of probe aNOTCH2, primary screen, biochemical, small-molecule microarray, 635/667 nm fluorescence (AID 1121); conditions: higher = more signal;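 further: score merges feature fluorescence read at 667 nm with its signal to noise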
# [15] = molecular target: Carbonic anhydrase 2 (Homo sapiens) (UniProt P00918); test: CAII small-molecule binders, profiling panel, biochemical, small-molecule microarray, Alexa647-labelled CAII (AID 1122); conditions: CAII-A647 binding fluorescence, higher = more signal
# [16] = COS7 lysate on small-molecule microarray, probe aHis, 635 nm (AID 1123); conditions: COS7 cell lysate, fluorescence, higher = more signal;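 further: z-score combines 667nm fluorescence intensity with signal-to-noise per printed compound spot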
# [17] = compound binding in COS7 lysate, probe aLAP1, primary screen, cell lysate, small-molecule microarray (AID 1124); conditions: probe aLAP1, fluorescence, higher = more signal;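 further: lysate comes from COS7 cells expressing LAP1 and is applied at 0.3 µg/mL; score merges spot fluorescence near 667 nm with signal-to-noise over triplicate slides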
# [18] = test system: Sam68 (KHDRBS1); test: Sam68 small-molecule binders, primary screen, biochemical, small-molecule microarray, 635 nm fluorescence (AID 1125); conditions: small-molecule microarray binding, higher = more signal;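 further: score merges 667 nm channel intensity with signal to noise over triplicate slides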
# [19] = test system: Chordin-like protein 2 (CHRDL2); test: CHRDL2 small-molecule binders, primary screen, biochemical, small-molecule microarray, 635 nm fluorescence (AID 1126); conditions: small-molecule microarray binding, fluorescence 635 nm; higher = more signal;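 further: printed compound slides probed with Chrdl2 protein at 4 µg/mL for 1 h at 4 C; score merges 667 nm emission intensity with signal to noise over three replicate slides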
# [20] = molecular target: Concanavalin-A (Canavalia ensiformis) (UniProt P02866); test: ConA small-molecule binders, primary screen, artefact control for SMM control protein annotation, biochemical, small-molecule microarray, Alexa647 label, 635 nm (AID 1127); conditions: ConA-A647 binding fluorescence, higher = more signal;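 further: z combines 667 nm emission intensity with signal-to-noise across three replicate slides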
# Sequence of Concanavalin-A (Canavalia ensiformis) (P02866 whole entry, looked up): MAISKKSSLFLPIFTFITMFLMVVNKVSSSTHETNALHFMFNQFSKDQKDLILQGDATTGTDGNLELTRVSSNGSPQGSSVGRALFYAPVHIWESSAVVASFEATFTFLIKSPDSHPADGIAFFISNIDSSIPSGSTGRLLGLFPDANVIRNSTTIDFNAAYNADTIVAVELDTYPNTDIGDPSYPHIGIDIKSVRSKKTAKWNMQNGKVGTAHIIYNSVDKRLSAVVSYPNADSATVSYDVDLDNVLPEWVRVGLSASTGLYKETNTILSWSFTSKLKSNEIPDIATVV
SMILES,composite z-score [1],z-score [2],composite z-score [3],composite z-score [4],composite z-score [5],composite z-score [6],composite z-score [7],composite z-score [8],composite z-score [9],composite z-score [10],composite z-score [11],composite Z-score [12],composite z-score [13],composite z-score [14],composite z-score [15],composite z-score [16],composite z-score [17],composite z-score [18],composite z-score [19],composite z-score [20]
COC(=O)c1c(CC[C@@H](CO)NC(=O)N[C@H](Cn2cc(-c3ccccc3C)nn2)C(C)C)oc(C(C)=O)c1C(=O)OC,-0.794,-0.515,-0.645,-0.0696,-0.637,-0.169,-0.0553,0.0099,0.441,0.879,0.119,-0.115 (inactive),-0.0731,-0.075,0.0708,-0.363,-0.108,-1.08,-0.767,0.43
CC=CC(O)C1C=CC2C(=O)N(c3ccccc3)C(=O)C2N1Nc1ccc([N+](=O)[O-])cc1 (stereo not given),1.21,0.0112,0.382,-0.107,-0.654,-0.0685,0.0469,-0.124,0.643,0.529,0.0015,-0.127 (inactive),-0.0044,-0.123,0.661,0.657,0.865,0.729,0.414,0.217
CN1C(=O)[C@@]2(CCS(=O)(=O)c3ccccc3)N=C(c3ccc(OCCCO)cc3)O[C@H]2c2ccccc21,1.48,-1.55,-0.0486,2.46,-0.865,-0.176,-0.367,-0.321,1.72,1.32,0.159,0.334 (inactive),0.058,-0.146,0.688,2.74,0.428,1.28,0.0089,1.1
COC(=O)C[C@H]1O[C@]2(C(=O)N(C)c3ccccc32)[C@@H](C)[C@@H]1[Si](C)(C)c1ccc(C)cc1,1.15,-2.92,0.375,0.196,-0.0787,-0.136,-0.393,-0.121,0.346,0.638,0.683,0.397 (inactive),-0.113,-0.117,0.0614,0.311,0.218,1.16,0.0565,0.379
O=C1O[C@@H](c2ccccc2)[C@@H](c2ccccc2)N2[C@@H](c3ccc(O)cc3)[C@]3(C(=O)Nc4ccc(C#CCCO)cc43)[C@@H](C(=O)NC[C@H](O)c3ccccc3)[C@H]12,0.334,0.0035,-1.87,-0.282,0.374,-0.243,0.057,1.4,-0.138,-0.588,0.273,1.62 (inactive),-0.158,-0.167,0.724,-0.112,0.102,0.249,-1.39,-0.101
C=C(/C=C/CNS(=O)(=O)c1ccc(C)cc1)[C@H](O)[C@H]1CCCN1S(=O)(=O)c1ccccc1[N+](=O)[O-],-0.197,-2.48,0.77,-0.115,-0.795,-0.119,-0.138,-0.272,0.581,0.616,0.699,-0.327 (inactive),-0.0932,-0.138,0.305,0.0646,0.394,0.0808,0.547,0.0635
